Where “and” joins values, the source holds several entries; their conditions need not be identical. Equal entries are not always repeated. Results filed as inconclusive are left out. A call without a number means that no potency is given here. More than one record can exist for a structure, and the calls need not agree. Calls of active or inactive are those of the source. Calls come from the whole dose curve; as a rule, active = well fitted curve in the direction sought with a large enough effect; inconclusive = small, poorly fitted or top-dose-only effect, or another doubt; inactive = no such curve, though single readings can be large; an effect the other way counts as inactive or inconclusive. Where a SMILES comes first, the peptide text is derived from it. [ ]: non-standard residue; d: D form. ξ: configuration not given here. ξTyr(βOH) = NC(C(=O)O)C(O)c1ccc(O)cc1
Legend:
[1] = molecular target: Calcium and integrin-binding protein 1 (Homo sapiens) (UniProt Q99828); test: Primary qHTS for Identification of Calcium Integrin Binding Protein 1 (CIB1) Competitor (AID 1508620);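 note: GST tagged CIB1 binding a fluorescein labelled alphaIIb integrin peptide tracer; top concentration of the series differs between compounds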
Chain of Calcium and integrin-binding protein 1 (Homo sapiens) (Q99828 whole entry, looked up): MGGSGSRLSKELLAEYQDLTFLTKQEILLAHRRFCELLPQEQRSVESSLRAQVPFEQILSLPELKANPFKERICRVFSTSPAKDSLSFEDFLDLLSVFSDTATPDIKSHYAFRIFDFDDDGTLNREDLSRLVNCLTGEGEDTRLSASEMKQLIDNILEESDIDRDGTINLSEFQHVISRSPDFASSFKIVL
Outline: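 CIB1-GST (1 uM final) and compound incubated 15 min at room temperature before adding FITC-alphaIIb peptide tracer (100 nM final). Competition for binding read by fluorescence polarization (ex 480, em 540) after another 15 min at room temperature.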

[2] = Primary qHTS for inhibitors of nuclear receptor binding SET domain protein 2 (NSD2) in an isogenic RCH-ACV NSD2 p.E1099K mutant (9B) (AID 1645876); note: nearly all actives have a fitted effect of over 70% in size; note: potency is the fitted concentration of half-maximal effect
[3] = Primary qHTS for inhibitors of nuclear receptor binding SET domain protein 2 (NSD2) in an RCH-ACV wild type WT cells (2C) (AID 1645877); note: nearly all actives have a fitted effect of over 70% in size; note: potency is the fitted concentration of half-maximal effect

| Compound | Potency [1] | Potency [2] | Potency [3] | activity change, negative = viability loss [2] | activity change, negative = cell killing [3] |
| --- | --- | --- | --- | --- | --- |
| COc1cc(C[C@@]2(O)CO[C@@H](c3ccc(O[C@@H]4O[C@H](CO)[C@@H](O)[C@H](O)[C@H]4O)c(OC)c3)[C@H]2CO)ccc1O | inactive | inactive | inactive |  |  |
| CC(=O)O[C@H]1C[C@@H](O)C(C)(C)C2C[C@@H](OC(C)=O)[C@]3(C)C(CC[C@@]4(C)[C@H](c5ccoc5)OC(=O)[C@H]5O[C@]543)[C@]21C (stereo partly specified) | inactive | inactive | inactive |  |  |
| C=C[C@H]1[C@H](O[C@@H]2O[C@H](CO)[C@@H](O)[C@H](O)[C@H]2O)OC=C(C(=O)OC)[C@H]1CC=O | inactive | inactive | inactive |  |  |
| C/C=C/C=C/C=C/C(=O)O[C@@H]1[C@@H](OC)C2=C(C(=O)N(C(CCC(=O)O)C(=O)O)C2)[C@@]2(C)CCCC(C)(C)[C@H]12 (stereo partly specified) | inactive | inactive | inactive |  |  |
| C=CCc1ccc(O[C@@H]2O[C@H](CO)[C@@H](O)[C@H](O)[C@H]2O)c(O[C@@H]2O[C@H](CO)[C@@H](O)[C@H](O)[C@H]2O)c1 | inactive | inactive | inactive |  |  |
| CC(C)C(O)(CO)CCO[C@@H]1O[C@H](CO[C@H]2OC[C@](O)(CO)[C@H]2O)[C@@H](O)[C@H](O)[C@H]1O (stereo partly specified) | inactive | inactive | inactive |  |  |
| C[C@]12CC[C@@H]3c4ccc(O)cc4CC[C@H]3[C@@H]1C[C@@H](O[C@@H]1O[C@H](C(=O)O)[C@@H](O)[C@H](O)[C@H]1O)[C@@H]2O | inactive | inactive | inactive |  |  |
| C=C(COC(=O)C(C)C)C1Oc2cc(C(C)=O)ccc2C1OC(=O)C(C)C (stereo unspecified) | inactive | inactive | inactive |  |  |
| CC1(O)CC(O)C2C(C(=O)O)=COC(OC3OC(CO)C(O)C(O)C3OC(=O)/C=C/c3ccc(O)cc3)C21 (stereo unspecified) | inactive | inactive | inactive |  |  |
| CCC(C)/C=C(C)/C=C/C1=CC2=C(Cl)C(=O)C(C)(OC(C)=O)C(=O)C2=CN1CCCCC(N)C(=O)O (stereo unspecified) | inactive | inactive | inactive |  |  |
| C[C@]1(O)CC[C@@H]2C(C(=O)O)=CO[C@@H](O[C@@H]3O[C@H](COC(=O)/C=C/c4ccc(O)c(O)c4)[C@@H](O)[C@H](O)[C@H]3O)[C@@H]21 | inactive | inactive | inactive |  |  |
| CC(=O)/C=C/C1(O)C(C)CC(O[C@@H]2O[C@H](CO)[C@@H](O)[C@H](O)[C@H]2O)CC1(C)C (stereo partly specified) | inactive | inactive | inactive |  |  |
| C/C=C(/C)C(=O)O[C@H]1C[C@]2(C)O[C@@H]2[C@@H](OC(C)=O)[C@@]2(C)CC[C@@](O)(C(C)C)[C@H]12 | inactive | inactive | inactive |  |  |
| O=C(C1OC1/C=C/c1ccc2c(c1)OCO2)N1CCCCC1 (stereo unspecified) | inactive | inactive | inactive |  |  |
| O=C(O)c1ccnc(-c2cc(C(=O)NCCc3ccccc3)ccn2)c1 | inactive | inactive | inactive |  |  |
| CC1CC2OCC3(O)CCC(O)C(C14CC(c1ccoc1)OC4=O)C23CO (stereo unspecified) | inactive | inactive | inactive |  |  |
| C=C1C(=O)OC[C@H]2C(C(=O)O)=CC3CC(C)(C)C[C@@]132 (stereo partly specified) | inactive | inactive | inactive |  |  |
| CC(C)N(CCCNC(=O)Nc1ccc(C(C)(C)C)cc1)C[C@H]1O[C@@H](n2ccc3c(N)ncnc32)[C@H](O)[C@@H]1O | inactive | inactive | inactive and 18.6 µM (active) |  |  |
| CC12CC34CC(O)C5C(CO)(CO)CC(=O)CC5(C)C3CC1C2C4 (stereo unspecified) | inactive | inactive | inactive |  |  |

| Compound | Potency [1] | Potency [2] | Potency [3] | activity change, negative = viability loss [2] | activity change, negative = cell killing [3] |
| --- | --- | --- | --- | --- | --- |
| C#CCCCn1cc(-c2cccc3c2N[C@@H](C)CC(=O)N3)cn1 | inactive | inactive | inactive |  |  |
| CC(O)C1CCC2C3CCC4CC(OC5OC(C(=O)O)C(O)C(O)C5O)CCC4(C)C3CCC12C (stereo unspecified) | inactive | inactive | inactive |  |  |
| C[C@H]1/C=C/C=C/C=C/C=C/C=C/[C@@H](O)[C@H](C(=O)O)[C@H](O)C[C@H](O)CCC[C@H](O)C[C@H](O)C[C@H](O)[C@@H](C)C(=O)O[C@@H]1C | inactive | inactive | inactive |  |  |
| OC[C@H]1O[C@@H](OC[C@H]2O[C@@H](OCc3ccccc3)[C@H](O)[C@@H](O)[C@@H]2O)[C@H](O)[C@@H](O)[C@@H]1O | inactive | inactive | inactive |  |  |
| CN1CCN(C(=O)c2cc3cc(Cl)ccc3[nH]2)CC1 | inactive | inactive | inactive |  |  |
| COc1cc(O)cc(O[C@@H]2O[C@H](CO)[C@@H](O[C@@H]3OC[C@](O)(CO)[C@H]3O)[C@H](O)[C@H]2O)c1OC | inactive | inactive | inactive |  |  |
| CCN(CCN(C)C)C(=O)CNCc1cc(C(N)=O)ccn1 | inactive | inactive | inactive |  |  |
| CC(C)C1NC(=O)CNC(=O)C2CCCN2C(=O)C(Cc2c[nH]c3ccccc23)NC(=O)CNC(=O)C(C(O)c2ccc(O)cc2)NC(=O)CNC1=O (stereo unspecified) (cyclo(G[ξTyr(βOH)]GWPGV); configuration not given here) | inactive | inactive | inactive |  |  |
| C[C@H](/C=C/[C@@]1(O)[C@H](C)CC(=O)CC1(C)C)O[C@@H]1O[C@H](CO[C@@H]2OC[C@@H](O)[C@H](O)[C@H]2O)[C@@H](O)[C@H](O)[C@H]1O | inactive | inactive | inactive |  |  |
| CC1(C)C2CCC1(C)C(OC(=O)C(O)(CC(=O)O)CC(=O)O)C2 (stereo unspecified) | inactive | inactive | inactive |  |  |
| CC12CC(c3ccoc3)OC(=O)C1CCC1(C)C2CCC(O)C1(C)O (stereo unspecified) | inactive | inactive | inactive |  |  |
| O=C1C[C@@]2(C(=O)N1)C(=O)N(Cc1ccc(Br)cc1F)C(=O)c1cccn12 | inactive | inactive | inactive |  |  |
| CC1(C)CCC2(C(=O)O)C(O)CC3(C)C(=CCC4C5(C)CCC(OC6OC(CO)C(O)C(O)C6OC6OC(CO)C(O)C(O)C6OC6OCC(O)(CO)C6O)C(C)(C)C5CCC43C)C2C1 (stereo unspecified) | inactive |  |  | 3.44% [at 9.23 µM] (inactive) | 2.63% [at 9.23 µM] (inactive) |
| O=C(O[C@@H]1O[C@H](CO)[C@@H](O)[C@H](O)[C@H]1O)c1ccccc1 | inactive | inactive | inactive |  |  |
| C=C1C(OC(C)=O)CCC2(C)CCC(C(C)(C)O)CC12 (stereo unspecified) | inactive | inactive | inactive |  |  |
| CC(C)c1ccc2c(c1)C(=O)CC1C(C)(C(=O)O)CCCC21C (stereo unspecified) | inactive | inactive | inactive |  |  |
| OC[C@H]1O[C@@H](OCc2ccccc2)[C@H](O)[C@@H](O)[C@@H]1O | inactive | inactive | inactive |  |  |
| CC(C)(O)C1CCC2(C)CCCC(C)(O)C2C1 (stereo unspecified) | inactive | inactive | inactive |  |  |
| C=C1CCC(OC(C)=O)C2(C)CC3OC(=O)C(C)=C3CC12 (stereo unspecified) | inactive | inactive | inactive |  |  |

| Compound | Potency [1] | Potency [2] | Potency [3] | activity change, negative = viability loss [2] | activity change, negative = cell killing [3] |
| --- | --- | --- | --- | --- | --- |
| O=C(O[C@H]1[C@H](Oc2ccc(O)cc2CO)O[C@H](CO)[C@@H](O)[C@@H]1O)c1ccccc1 | inactive | inactive | inactive |  |  |
| C[C@]12CCC[C@](C)(C(=O)O)C1CCC13CC(CO)C(CCC12)C3 (stereo partly specified) | inactive | inactive | inactive |  |  |
| C[C@]12CCC[C@](C)(C(=O)O)C1[C@@H](O)[C@@H](O)C13CC(CCC12)C(CO)(O[C@@H]1O[C@H](CO)[C@@H](O)[C@H](O)[C@H]1O)C3 (stereo partly specified) | inactive | inactive | inactive |  |  |
| CC/C=C\[C@H](O)[C@H](O)C1=C(C)C(=O)[C@]2(O1)C(=O)N[C@@](O)(C(=O)c1ccccc1)[C@@H]2O | inactive | inactive | inactive |  |  |
| CC1OC(OC2C(OC(=O)[C@]34CCC(C)(C)C[C@H]3C3=CCC5[C@@]6(C)CC[C@H](OC7OC(C(=O)O)C(O)C(O)C7O)C(C)(C)C6CC[C@@]5(C)[C@]3(C)CC4O)OC(CO)C2O)C(O)C(O)C1OC1OCC(O)C(O)C1O (stereo partly specified) | inactive |  |  | -7.94% [at 9.23 µM] (inactive) | -12.2% [at 9.23 µM] (inactive) |
| C/C=C/C(=O)OC1/C=C/C(O)C(OC(C)=O)CCC(=O)OC1C (stereo unspecified) | inactive | inactive | inactive |  |  |
| CO[C@@H]1[C@]2(O)C(=O)N3/C=C\C(C)(C)c4[nH]c5ccccc5c4/C=C\3C(=O)N2[C@]23[C@H](CO)C(C)(C)N2c2ccccc2[C@]13O | inactive | inactive | inactive |  |  |
| CC1(C)O[C@H]2CC(=O)OC[C@@]23C1=C(O)C(=O)[C@]1(C)C3CC[C@@]2(C)[C@H](c3ccoc3)OC(=O)[C@H]3O[C@]321 (stereo partly specified) | inactive | inactive | inactive |  |  |
| C[C@@H]1[C@H]2[C@H](O[C@@H]3O[C@H](CO)[C@@H](O)[C@H](O)[C@H]3O)OC=C(C(=O)O)[C@H]2C[C@@H]1OC(=O)/C=C/c1ccc(O)cc1 | inactive | inactive | inactive |  |  |
| O=C1NC(=O)/C(=C/c2cccc(C(F)(F)F)c2)S1 | inactive | inactive | inactive |  |  |
| O=C(/C=C/N1C[C@@H]2C[C@@H]1CN2c1ccccn1)c1ccccc1O | inactive | inactive | inactive |  |  |
| C=C1C(O)C(OC(=O)c2ccccc2)C2C(C)(C(=O)O)CCCC2(C)C1CC/C(C)=C\CO (stereo unspecified) | inactive | inactive | inactive |  |  |
| COc1ccc(O[C@@H]2O[C@H](CO)[C@@H](O)[C@H](O)[C@H]2O)cc1OC | inactive | inactive | inactive |  |  |
| NC1(c2ccc(NC(=O)c3ccnc(-c4cc(C(=O)O)ccn4)c3)cc2)CC1 | inactive | inactive | inactive |  |  |
| COc1cc2c(cc1O)C(c1ccc(O)cc1)C(C)C(C)C2 (stereo unspecified) | inactive | 25.8 µM (active) | 18.3 µM (active) |  |  |
| CC1CCC2(C)CCC3(C)C(=CCC4C5(C)CCC(O)C(C)(C(=O)O)C5CCC43C)C2C1C (stereo unspecified) | inactive | inactive | inactive |  |  |
| CC1(C(=O)O)CCCC2(C)C3CC4C5CC3(CCC12)CC45C (stereo unspecified) | inactive | inactive | inactive |  |  |
| C=CC(C)(O)CC/C=C(\C)C1CC=C(C)C(=O)O1 (stereo unspecified) | inactive | inactive | inactive |  |  |
| CC(=C\C(C)O)/C=C(\C)C(=O)CC1CC(CC(N)=O)CC(=O)O1 (stereo unspecified) | inactive | inactive | inactive |  |  |
